# Screening results from PubChem.
# Shown are actives, neighbours in structure and some others; about 19% of the full set was active somewhere.
# IL1B secr inh: inhibitors of inflammasome signaling (IL-1 beta secretion) | THP-1 LPS/ATP IL-1B secretion, AlphaLISA, 16 h; active compounds read low | activity change, % at 57.5 µM | 360,000 tested, 4.7% active; in the data active = activity change below about -50%; inconclusive = mostly about -30% to -49%
#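 Secreted IL-1B measured by AlphaLISA bead assay after 16 h compound exposure of THP-1 cells; compounds (final up to 57.5 uM) added 1 h before LPS (250 ng/mL) and ATP (1.25 mM) stimulation; lower signal means less secretion.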
# TDP1 cell noCPT: qHTS for Inhibitors of human tyrosyl-DNA phosphodiesterase 1 (TDP1): qHTS in cells in absence of CPT; AID 686978, 2013; Potency, µM (series often up to 46.2 µM), for inactives: at the highest dose activity change, negative = growth inhibition, usual class: inhibitors; DT40 Tdp1-/- hTDP1 cells, no CPT, ATP luminescence, 48 h; 420,000 tested, 15% active; note: potency is the fitted concentration of half-maximal effect; nearly all actives have a fitted effect of over 55% in size
#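 Luminescent ATP content (CellTiter-Glo) served as the growth readout. Knockout chicken DT40 cells expressing human TDP1 were exposed to compounds without camptothecin for a minimum 48 hr at 37 °C.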
# TDP1 cell CPT: growth inhibition of DT40 Tdp1-/-;hTDP1 cells with camptothecin (screen for TDP1 inhibitors); Potency, µM (highest dose often 46.2 µM), inactives show at the top dose activity change, negative = growth inhibition, most hits filed as inhibitors; chicken DT40 Tdp1-/-;hTDP1 cells + 20 nM CPT, ATP luminescence, 48 h; 420,000 tested, 12% active; note: potency is the fitted concentration of half-maximal effect; nearly all actives have a fitted effect of over 55% in size
#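 Cell growth measured by CellTiter-Glo luminescence after a minimum 48 h, 37 C compound exposure with 20 nM CPT in Tdp1-knockout DT40 cells stably expressing hTDP1, seeded 400/well; qHTS titration format.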
# ELG1 repair inh: ELG1-dependent DNA repair inhibition. HEK293T ELG1-luciferase reporter, luminescence, 16 h; DNA damage induced by 5-fluorouridine. Potency, µM (highest dose often 46.1 µM), without a hit: at the highest dose activity change, negative = inhibition, most hits filed as inhibitors. AID 504467. 330,000 tested, 2.3% active; note: potency is the fitted concentration of half-maximal effect; nearly all actives have a fitted effect of over 55% in size
#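 Reporter activity after DNA damage by 5-fluorouridine is monitored. Compound-treated cells incubate 16 hr at 37 °C, then ONE-Glo is added for 30 min before luminescence reading.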
# HT1080NT lethal: kills 2HG-producing HT-1080-NT fibrosarcoma cells. HT-1080-NT fibrosarcoma viability, CellTiter-Glo ATP luminescence, 48 h. Potency, µM (top dose mostly 46.1 µM), without a hit: top-dose activity, negative = less viability, usual class: cytotoxic. 360,000 tested, 1.6% active;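 note: NT is the 2HG producing partner of a matched IDH1 knockdown line; potency is the fitted concentration of half-maximal effect; 0% = DMSO-treated cells and -100% = media-only wells without cells; nearly all actives have a fitted effect of over 55% in size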
#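 HT-1080-NT; 750 cells/well; 5% FBS RPMI; 48 h compound, 37 degrees C; CellTiter-Glo luminescence; curve fitting and curve-class assignment.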
# HT1080 IDH1KD tx: toxicity to HT-1080 IDH1 knockdown cells (counter line); HT-1080 IDH1 knockdown viability, ATP luminescence, 48 h; 360,000 tested, 2% active; Potency, µM (series often up to 46.1 µM), for inactives: at the highest dose activity, negative = toxicity, hits mostly cytotoxic;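 note: potency is the fitted concentration of half-maximal effect; 0% = DMSO wells and -100% = cell-free medium wells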
#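 Cytotoxicity counter-line: IDH1KD HT-1080, 48 h, CellTiter-Glo. Curves classed by r2, magnitude and activity.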
# Starred values were filed as active, the others as inactive; ? = inconclusive; . = no result shown. Unless noted, calls come from the whole dose curve; as a rule, active = well fitted curve in the direction sought with a large enough effect; inconclusive = small, poorly fitted or top-dose-only effect, or another doubt; inactive = no such curve, though single readings can be large; an effect the other way counts as inactive or inconclusive. Unless noted, % is set by controls: 0 for no effect and ±100 for the full control effect.
SMILES,IL1B secr inh,TDP1 cell noCPT,TDP1 cell CPT,ELG1 repair inh,HT1080NT lethal,HT1080 IDH1KD tx
O=C(CCN1C(=O)c2ccccc2Sc2ncccc21)Nc1ccc(F)cc1,.,?,16.4µM*,.,.,.
N#C/C(=C\c1ccccc1[N+](=O)[O-])C(=O)NC1CCCCC1,-71.5*,14.6µM*,?,7.2%,?,18.4µM*
OCCC1CN(Cc2cnc(-c3cccc4ccccc34)nc2)CCN1C1CCCCC1 (configuration not stated),-23.2,18.4µM*,23.1µM*,-5.5%,-0.3%,-9.4%
CC1(C(=O)NCCc2ccccc2)Cc2c(-c3ccc(C(N)=O)cc3)ccnc2O1 (configuration not stated),30.8,?,16.4µM*,.,12.1%,9.6%
COc1ccccc1/C=C/C(=O)c1cc(Br)ccc1OC(=O)c1ccco1,-97.7*,?,?,.,18.4µM*,20.6µM*
Cc1ccc(-c2cc(C(=O)NCCCN3CCOCC3)no2)cc1,-10.6,-12.5%,?,13.5%,7.4%,-6.9%
CNC(=S)N/N=C/c1c(C)nn(-c2ccc(F)cc2)c1Cl,-1.1,14.6µM*,?,29.6%,-22.1%,-18.8%
O=C(c1cc(COc2c(F)cccc2F)on1)N1CCC(c2ccncc2)CC1,?,9.2µM*,9.2µM*,?,?,-25.7%
O=C(NCc1ccc(F)cc1)c1cccc2c1C(=O)c1ccc(N3CCC(Cc4ccccc4)CC3)cc1S2(=O)=O,29.5,?,?,?,3.4%,6.4%
CN1CCN(C(=O)N2c3ccccc3C=Cc3ccccc32)CC1,-8.0,-24.2%,-22.1%,20.9%,-14.8%,-5.8%
C[C@@H]1COC(=O)[C@@H](CC(=O)OC(C)(C)C)C/C=C\C[C@@H](CC(=O)N[C@@H](CO)Cc2ccccc2)C(=O)N1,-2.2,?,?,10.8%,0.0%,7.7%
Cc1cc(C)c(C(=O)N(C)CC2CCCN(CCc3ccccc3F)C2)o1 (configuration not stated),-14.2,-28.1%,-5.8%,-16.4%,1.6%,-1.3%
COc1ccc(S(=O)(=O)N2CCOCC2)cc1NC(=O)c1cc2c(s1)CCCC2,14.2,2.0%,6.4%,16.4µM*,0.2%,1.1%
CCCCN(C)CC(O)Cn1cc(/C=C/C(=O)c2ccc(C)cc2)c2ccccc21 (configuration not stated),?,9.2µM*,7.31µM*,-4.7%,?,?
Cc1cc(C)c(C)c(S(=O)(=O)N(C)CCc2ccccn2)c1C,27.2,23.1µM*,?,-3.8%,0.3%,-0.8%
CC(C)Oc1ccc(C(=O)Nc2ccc3oc(-c4ccncc4)nc3c2)cc1,.,-12.3%,-18.9%,.,.,.
COc1ccc(Cl)cc1NC(=O)Cn1ncc2c3ccccc3n(Cc3ccccc3)c2c1=O,.,14.6µM*,?,.,.,.
Cc1cc(C)c(NS(=O)(=O)c2ccc3c(c2)n(C)c(=O)n3C)c(C)c1,27.0,-3.7%,-28.0%,6.4%,3.2%,5.7%
Cn1ccsc1=NC(=O)c1cccc(C#N)c1,-25.1,-22.3%,-0.4%,?,20.4%,11.8%
CC1(C)Cc2cccc(Oc3cc(NN4CCCCC4)c([N+](=O)[O-])cc3[N+](=O)[O-])c2O1,-1.7,16.4µM*,?,19.2%,-0.9%,9.4%
COc1ccccc1NC(=O)C1=C(C)Nc2nc(SCc3ccccc3Cl)nn2C1c1ccncc1 (configuration not stated),.,-4.3%,-1.2%,.,.,.
CCO[C@H]1OC(C(=O)N2CCN(Cc3ccc4c(c3)OCO4)CC2)=C[C@@H](C(C)(C)C)[C@@H]1CCCO,?,?,?,3.7%,-1.1%,-5.1%
